According to PubChem BioAssay AID1159580 (chemical genetic matrix, 2015):
About 2,000 (36%) of roughly 5,500 compounds were called active. Another 18% or so got no clear call; they are omitted. No stated cut-off is given here; in the data, active means normalized growth mostly below about 0.91 (no sharp cut-off); inconclusive means no clear call, values can overlap the other calls; inactive means mostly above about 0.92. The list shows a part of the results.

Assay: chemical genetic growth profiling, strain panel (AID 1159580);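 further: tested at 20 µM; growth read once vehicle control cultures reached saturation at 30 °C; 1 = growth at the plate median or of vehicle wells; lower values mean less growth of the strain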
Settings: growth OD

Measured: normalized growth

CCOP(=S)(OCC)Oc1nc(Cl)c(Cl)cc1Cl
inactive: S. cerevisiae deletion strains, locus YJR075W, strain HOC1, active compounds read low 0.999 | S. cerevisiae deletion strains, locus YKL009W, strain mrt4, active compounds read low 1 | S. cerevisiae deletion strains, locus YKL068W, active compounds read low 0.99 | S. cerevisiae deletion strains, locus YKL085W, strain MDH1 (second series), active compounds read low 0.996 | S. cerevisiae deletion strains, locus YKL085W, strain MDH1, active compounds read low 0.996 | S. cerevisiae deletion strains, locus YKL160W, strain elf1, active compounds read low 0.974 | S. cerevisiae deletion strains, locus YKL190W, strain CNB1, active compounds read low 0.996 | S. cerevisiae deletion strains, locus YKR001C, strain vps1, active compounds read low 0.937 | S. cerevisiae deletion strains, locus YKR026C, strain gcn3, active compounds read low 0.957 | S. cerevisiae deletion strains, locus YKR091W, strain srl3, active compounds read low 0.948 | S. cerevisiae deletion strains, locus YLL001W, strain dnm1, active compounds read low 0.927 | S. cerevisiae deletion strains, locus YLL026W, active compounds read low 0.982 | S. cerevisiae deletion strains, locus YLL041C, strain sdh2, active compounds read low 0.954 | S. cerevisiae deletion strains, locus YLR027C, strain aat2, active compounds read low 0.967 | S. cerevisiae deletion strains, locus YLR039C, strain RIC1, active compounds read low 0.898 | S. cerevisiae deletion strains, locus YLR058C, strain SHM2, active compounds read low 0.998 | S. cerevisiae deletion strains, locus YLR102C, strain apc9, active compounds read low 0.986 | S. cerevisiae deletion strains, locus YLR258W, strain gsy2, active compounds read low 0.965 | S. cerevisiae deletion strains, locus YLR262C, strain YPT6, active compounds read low 0.945 | S. cerevisiae deletion strains, locus YLR268W, strain sec22, active compounds read low 0.986 | S. cerevisiae deletion strains, locus YLR330W, strain CHS5, active compounds read low 1 | S. cerevisiae deletion strains, locus YLR342W, strain FKS1 (second series), active compounds read low 1.05 | S. cerevisiae deletion strains, locus YLR342W, strain FKS1, active compounds read low 0.945 | S. cerevisiae deletion strains, locus YLR357W, strain rsc2, active compounds read low 0.932 | S. cerevisiae deletion strains, locus YLR370C, strain arc18, active compounds read low 0.981 | S. cerevisiae deletion strains, locus YLR371W, strain rom2, active compounds read low 0.999 | S. cerevisiae deletion strains, locus YLR384C, strain iki3, active compounds read low 0.989 | S. cerevisiae deletion strains, locus YLR418C, strain cdc73, active compounds read low 0.938 | S. cerevisiae deletion strains, locus YML016C, strain PPZ1, active compounds read low 1 | S. cerevisiae deletion strains, locus YML032C, strain rad52, active compounds read low 0.979 | S. cerevisiae deletion strains, locus YML120C, strain ndi1, active compounds read low 0.946 | S. cerevisiae deletion strains, locus YML124C, strain tub3, active compounds read low 0.99 | S. cerevisiae deletion strains, locus YMR058W, strain fet3, active compounds read low 0.921 | S. cerevisiae deletion strains, locus YMR078C, strain ctf18, active compounds read low 0.984 | S. cerevisiae deletion strains, locus YMR125W, strain sto1, active compounds read low 0.97 | S. cerevisiae deletion strains, locus YMR129W, active compounds read low 0.953 | S. cerevisiae deletion strains, locus YMR223W, strain ubp8, active compounds read low 0.988 | S. cerevisiae deletion strains, locus YMR231W, strain pep5, active compounds read low 0.968 | S. cerevisiae deletion strains, locus YMR263W, strain SAP30, active compounds read low 1.04 | S. cerevisiae deletion strains, locus YMR307W, strain GAS1, active compounds read low 0.873 | S. cerevisiae deletion strains, locus YNL067W, strain RPL9B, active compounds read low 1 | S. cerevisiae deletion strains, locus YNL128W, strain TEP1, active compounds read low 1.01 | S. cerevisiae deletion strains, locus YNL153C, strain GIM3, active compounds read low 1.01 | S. cerevisiae deletion strains, locus YNL209W, strain ssb2, active compounds read low 0.995 | S. cerevisiae deletion strains, locus YNL233W, strain BNI4, active compounds read low 0.993 | S. cerevisiae deletion strains, locus YNL248C, strain rpa49, active compounds read low 0.93 | S. cerevisiae deletion strains, locus YNL250W, strain rad50, active compounds read low 0.974 | S. cerevisiae deletion strains, locus YNL271C, strain bni1, active compounds read low 0.996 | S. cerevisiae deletion strains, locus YNL298W, strain CLA4, active compounds read low 0.983 | S. cerevisiae deletion strains, locus YNL307C, strain MCK1, active compounds read low 0.932 | S. cerevisiae deletion strains, locus YNL322C, strain KRE1 (second series), active compounds read low 0.943 | S. cerevisiae deletion strains, locus YNL322C, strain KRE1, active compounds read low 0.998 | S. cerevisiae deletion strains, locus YNR049C, strain mso1, active compounds read low 0.959 | S. cerevisiae deletion strains, locus YNR052C, strain pop2, active compounds read low 0.994 | S. cerevisiae deletion strains, locus YOL006C, strain TOP1, active compounds read low 0.861 | S. cerevisiae deletion strains, locus YOL012C, strain htz1 0.789 | S. cerevisiae deletion strains, locus YOL147C, strain pex11, active compounds read low 0.977 | S. cerevisiae deletion strains, locus YOR001W, strain rrp6, active compounds read low 0.986 | S. cerevisiae deletion strains, locus YOR061W, strain CKA2, active compounds read low 0.998 | S. cerevisiae deletion strains, locus YOR069W, strain VPS5, active compounds read low 0.997 | S. cerevisiae deletion strains, locus YOR070C, strain gyp1, active compounds read low 0.982 | S. cerevisiae deletion strains, locus YOR080W, strain dia2, active compounds read low 1 | S. cerevisiae deletion strains, locus YOR083W, strain WHI5, active compounds read low 0.923 | S. cerevisiae deletion strains, locus YOR136W, strain idh2, active compounds read low 0.992 | S. cerevisiae deletion strains, locus YOR144C, strain elg1, active compounds read low 0.987 | S. cerevisiae deletion strains, locus YOR184W, strain ser1, active compounds read low 0.99 | S. cerevisiae deletion strains, locus YOR265W, strain rbl2, active compounds read low 0.976 | S. cerevisiae deletion strains, locus YOR290C, strain snf2, active compounds read low 0.941 | S. cerevisiae deletion strains, locus YOR316C, strain cot1, active compounds read low 0.991 | S. cerevisiae deletion strains, locus YPL051W, strain arl3, active compounds read low 0.974 | S. cerevisiae deletion strains, locus YPL055C, strain LGE1, active compounds read low 1.04 | S. cerevisiae deletion strains, locus YPL078C, strain atp4, active compounds read low 0.97 | S. cerevisiae deletion strains, locus YPL106C, strain sse1, active compounds read low 0.933 | S. cerevisiae deletion strains, locus YPL240C, strain hsp82, active compounds read low 0.979 | S. cerevisiae deletion strains, locus YPL241C, strain CIN2, active compounds read low 1 | S. cerevisiae deletion strains, locus YPR119W, strain clb2, active compounds read low 0.974 | S. cerevisiae deletion strains, locus YPR141C, strain kar3, active compounds read low 0.986 | S. cerevisiae deletion strains, locus YPR163C, strain tif3, active compounds read low 1.02 | S. cerevisiae deletion strains, locus YPR167C, strain met16, active compounds read low 0.99 | S. cerevisiae deletion strains, strain wtn01, active compounds read low 0.991 | S. cerevisiae strains, strain wild type, active compounds read low 0.995
active: S. cerevisiae deletion strains, locus YLR221C, strain rsa3, active compounds read low 0.852 | S. cerevisiae deletion strains, locus YLR262C, strain YPT6 (second series), active compounds read low 0.724 | S. cerevisiae deletion strains, locus YLR320W, strain mms22, active compounds read low 0.828 | S. cerevisiae deletion strains, locus YMR205C, strain PFK2, active compounds read low 0.842 | S. cerevisiae deletion strains, locus YNL071W, strain lat1, active compounds read low 0.526 | S. cerevisiae deletion strains, locus YOR106W, strain vam3, active compounds read low 0.844 | S. cerevisiae deletion strains, locus YOR270C, strain vph1, active compounds read low 0.441
